# From PMC4336329 (PLoS ONE, 2015)
# Screen size: about 310,000 compounds; about 14,000 (4.5%) showed an effect of 50% or more. The effect is printed as a negative number. The full list was thinned out, with strong results kept by preference.
# Biological target: human ether-à-go-go-related gene (hERG) potassium channel (human, UniProt Q12809)
# Experiment: primary screen, population patch clamp on CHO cells stably expressing hERG; higher = less effect of the substance
# 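Further: peak tail current of the secondary pulse compared with the same well before compound.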
# Sequence of human ether-à-go-go-related gene (hERG) potassium channel (Q12809 whole entry, looked up): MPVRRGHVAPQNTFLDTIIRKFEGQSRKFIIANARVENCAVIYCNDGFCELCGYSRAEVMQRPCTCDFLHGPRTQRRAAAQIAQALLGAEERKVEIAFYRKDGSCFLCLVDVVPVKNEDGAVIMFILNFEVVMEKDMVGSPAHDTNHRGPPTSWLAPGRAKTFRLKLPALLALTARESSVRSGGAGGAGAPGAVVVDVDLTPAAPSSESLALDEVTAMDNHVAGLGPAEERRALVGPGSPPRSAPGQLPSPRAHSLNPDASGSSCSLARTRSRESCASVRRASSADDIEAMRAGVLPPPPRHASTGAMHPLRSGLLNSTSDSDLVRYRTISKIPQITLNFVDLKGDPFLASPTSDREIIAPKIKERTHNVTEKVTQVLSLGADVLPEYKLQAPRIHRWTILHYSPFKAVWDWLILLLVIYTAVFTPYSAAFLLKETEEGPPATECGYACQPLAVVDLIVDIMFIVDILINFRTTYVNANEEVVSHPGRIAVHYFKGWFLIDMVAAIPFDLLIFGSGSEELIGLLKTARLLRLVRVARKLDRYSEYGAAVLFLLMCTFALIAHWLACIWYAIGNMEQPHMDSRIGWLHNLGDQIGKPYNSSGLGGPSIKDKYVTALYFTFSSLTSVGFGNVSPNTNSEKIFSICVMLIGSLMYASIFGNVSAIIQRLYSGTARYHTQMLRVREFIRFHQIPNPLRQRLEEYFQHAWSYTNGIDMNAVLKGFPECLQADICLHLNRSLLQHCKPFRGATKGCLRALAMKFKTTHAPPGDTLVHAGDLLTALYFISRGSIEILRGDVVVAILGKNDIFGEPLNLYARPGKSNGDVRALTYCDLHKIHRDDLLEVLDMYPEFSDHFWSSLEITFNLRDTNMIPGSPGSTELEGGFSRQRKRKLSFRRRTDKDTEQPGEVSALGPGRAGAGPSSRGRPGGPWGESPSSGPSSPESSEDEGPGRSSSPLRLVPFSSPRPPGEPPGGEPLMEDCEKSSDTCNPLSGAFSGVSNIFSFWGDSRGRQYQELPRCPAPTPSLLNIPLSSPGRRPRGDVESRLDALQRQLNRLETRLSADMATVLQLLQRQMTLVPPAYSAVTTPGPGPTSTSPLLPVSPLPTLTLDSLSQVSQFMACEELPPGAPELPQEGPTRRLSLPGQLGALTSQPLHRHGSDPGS
row,Structure (SMILES),"hERG current change (%, negative = inhibition) at 10uM [%]"
1,CN(C)CCN(C(=O)c1cccc(Cl)c1)c1nc2c(Cl)cccc2s1.Cl,-52.6
2,Cc1ccc([N+](=O)[O-])c(OCCN2CCCCCC2)c1.O=C(O)C(=O)O,-34
3,COCCn1c(-c2ccc(Cl)cc2Cl)nc2c(c(=O)c3ccccc3n2C)c1=O,-8.66
4,COc1cccc(CN2CCN(C(=O)COc3ccc4ccccc4c3)CC2)c1,-38.7
5,CCC1Sc2ccc(S(=O)(=O)CCC(=O)NC3CCCCCC3)cc2NC1=O (centres unmarked),16.1
6,CCc1ccccc1NC(=O)NC(C)c1ccc2c(c1)OCO2 (centres unmarked),14
7,O=C(CSc1nc2c(c(=O)n1-c1ccc(Br)cc1)SCC2)NCC1CCCO1 (centres unmarked),-60.9
8,O=C(O)c1cnn2c(C(F)F)cc(C3CC3)nc12,3.73
9,NC(=O)C1CCN(CC(=O)Nc2ccccc2N2CCOCC2)CC1,3.15
10,CC1CCN(C(=O)COc2ccc3ccccc3c2Br)CC1,11.8
11,Br.CN1CCc2cc(O)c(O)cc2C(c2ccccc2)C1 (centres unmarked),-13.6
12,O=C(NC(=O)N1CCOCC1)c1ccccc1,8.08
13,Cc1ccc2nc(Cl)c(CN(C(=O)c3cnccn3)C3CCCCC3)cc2c1,-24.7
14,Cc1ccc(C(=O)NCc2ccco2)c(C)c1,20.5
15,CC1CCC2(CC1)NC(=O)N(NC(=O)c1cccs1)C2=O (centres unmarked),9.08
16,CCOc1ccccc1C(=O)NCC(=O)NC(C)c1ccc(-n2ccnc2)cc1 (centres unmarked),-70.9
17,Cc1cc(C)n(-c2nc(NCCN(C)C)c3c4c(sc3n2)COC(C)(C)C4)n1,-32.7
18,O=C(c1cc2ccccc2s1)N1CCN(c2ccccn2)CC1,-11.5
19,Nc1ccncc1,5
20,S=C(c1ccc(Br)cc1)N1CCN(Cc2ccccc2)CC1,-36.3
21,CCOC(=O)C1CCN(S(=O)(=O)c2c(C)noc2C)CC1,-37.9

row,Structure (SMILES),"hERG current change (%, negative = inhibition) at 10uM [%]"
1,O=C(O)c1c(-n2cccc2)sc2c1CCCC2,24.4
2,CCCCNC(=O)CCC(=O)N1CCN(C(c2ccccc2)c2ccccc2)CC1.Cl,-7.34
3,Cc1cc(NCCN2CCOCC2)c2ccc3ccccc3c2n1,-69.5
4,C/C(CC(=O)N1CCCC1)=N\NC(=O)c1cc2ccccc2cc1O,4.98
5,CCN1CCCC1CNCc1cccc(OC)c1OCc1ccc(F)cc1.Cl (centres unmarked),-69.5
6,Cc1ccc(Sc2nc3c(c(=O)[nH]c(=O)n3C)n2CCc2ccccc2)cc1,5.16
7,O=C(COC(=O)c1ccc([N+](=O)[O-])o1)Nc1cccc(S(=O)(=O)N2CCCCC2)c1,-56.6
8,Cc1nc(Nc2ccccc2C(F)(F)F)sc1C(=O)N(C)C,21.7
9,Cc1ccc(CN2CCCC(CO)(Cc3ccccc3C)C2)s1 (centres unmarked),-37.7
10,COC(=O)C1=C(c2ccc(C(C)=O)cc2)C[C@@H]2CC[C@H]1N2C(=O)N1CCC(O)(c2ccc(Cl)cc2)CC1,-73.6
11,COc1ccc(C2(O)CCN(CC(=O)Nc3nc(-c4ccccc4)cs3)CC2)cc1,-10.1
12,NS(=O)(=O)c1ccc(CCNC(=O)CSc2nc3ccccc3c(=O)n2CCC(=O)N2CCCCC2)cc1,19.8
13,OCCC1CN(Cc2ccccc2-c2ccco2)CCN1Cc1ccsc1 (centres unmarked),-51
14,COc1ccc2c(c1)OC[C@H]1[C@H]2N2C(=O)CN(CC3CCCO3)C(=O)[C@@]2(C)[C@H]1c1ccccc1 (some centres unmarked),-1.62
15,CCOC(=O)c1sc(=NC(=O)CCSc2ccccc2)n(C)c1C,-11.8
16,O=C(c1ccc2c(c1)OCO2)N1CCN(c2ccc(C(F)(F)F)cn2)CC1,-55.6
17,CC(=O)Nc1ccc(S(=O)(=O)NCCC(=O)Nc2ccc(C)c(F)c2)cc1,-0.433
18,CCOC(=O)N1CCN(C(=O)c2ccc(OC)cc2)CC1,19.8
19,Cc1sc2nc(COC(=O)c3cccc(OC(F)F)c3)[nH]c(=O)c2c1C,0.0335
20,COc1cccc(CCc2nnc(CCC(=O)NCCc3cccc(C)n3)o2)c1,24.7
21,Cc1sc2ncnc(NCC(O)c3ccc([N+](=O)[O-])cc3)c2c1C (centres unmarked),-71.6

row,Structure (SMILES),"hERG current change (%, negative = inhibition) at 10uM [%]"
1,CC(C)NCC(=O)Nc1c2c(nc3ccccc13)CCC2.O=C(O)C(=O)O,6.26
2,Cc1cccn2c(CN3CCSCC3)c(C(=O)N3CCOCC3)nc12,0.407
3,COc1ccc(C(C)C)cc1S(=O)(=O)N1CCC(C(=O)NCc2cccnc2)CC1,-5.48
4,Cc1nc2ccc(NC(=O)c3cccs3)cc2c(=O)n1Cc1ccc(Cl)cc1,9.84
5,COc1ccc(N2CCN(C(=O)c3cc(=O)c4cc(Cl)ccc4o3)CC2)cc1,-76.3
6,COc1cccc(CNC(=O)C2CCN(c3cnccn3)CC2)c1,-12.4
7,COc1ccccc1NC(=O)CSc1nc2ccccc2c(=O)n1CC1CCCO1 (centres unmarked),2.49
8,Cc1ccc(C)c(CN2CCCN(C(=O)Cn3ncc4c3-c3ccccc3OC4)C2)c1,-2.82
9,Cc1ccc2nc(NC(=O)c3ccc(-c4nc5ccccc5s4)s3)sc2c1,0.614
10,COc1ccc(CN(C)C(=O)c2cccc(Oc3ccccc3)c2)c(OC)c1OC,-20.6
11,COc1ccc(S(=O)(=O)NCc2ccccn2)c(C)c1C,0.26
12,O=C(O)C(=O)O.c1ccc(-c2ccccc2OCCOCCN2CCCCC2)cc1,-44.7
13,CCOc1ccc(-c2cnc(NCc3cccc4ccccc34)n2CCOC)cc1.O=C(O)C(=O)O,-58.8
14,CCN1C(=O)S/C(=C/c2ccc(Oc3ccc([N+](=O)[O-])cn3)c(OC)c2)C1=O,9.24
15,Cl.Clc1ccccc1CNCc1ccncc1,-0.497
16,Cn1ncc2c(Nc3ccc([N+](=O)[O-])cc3)nc(Cl)nc21,18.9
17,CC[n+]1c(/C=C/C=C/N(C(C)=O)c2ccccc2)sc2cc(OC)ccc21.[I-],-32.8
18,Cc1cccc(-c2nnc(SCC(=O)Nc3nc4c(s3)CCCC4)n2C)c1,-37.3
19,Cc1ccc(CNCC(O)(c2ccccc2)c2ccccc2)cc1,-33
20,Cc1ccccc1-c1nc(P(=O)(c2ccccc2)c2ccccc2)c(N2CCOCC2)o1,-19.5
